Data: PubChem BioAssay AID1159580 (chemical genetic matrix, 2015)
The whole screen tested about 5,500 compounds, of which about 2,000 (36%) were called active. Roughly 18% stayed inconclusive and do not appear here. Rule as the data show it: active = normalized growth mostly below about 0.91 (no sharp cut-off); inconclusive = no clear call, values can overlap the other calls; inactive = mostly above about 0.92. Some of the results follow.

Assay: chemical genetic growth profiling, strain panel (AID 1159580);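 also: tested at 20 µM; growth read once vehicle control cultures reached saturation at 30 °C; 1 = growth at the plate median or of vehicle wells; lower values mean less growth of the strain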
Details: growth OD

Measured: normalized growth

CC(=O)O[C@@H]1CC2C(C)(C)[C@H](O)CC[C@]2(C)C2CC[C@@]3(C)[C@H](c4ccoc4)OC(=O)C4OC43[C@@]21C (some centres not stated)
inactive: S. cerevisiae deletion strains, locus YJR066W, strain TOR1, stronger effect = lower value 1 | S. cerevisiae deletion strains, locus YJR075W, strain HOC1, stronger effect = lower value 1 | S. cerevisiae deletion strains, locus YKL009W, strain mrt4, stronger effect = lower value 0.963 | S. cerevisiae deletion strains, locus YKL068W, stronger effect = lower value 0.991 | S. cerevisiae deletion strains, locus YKL085W, strain MDH1 (second series), stronger effect = lower value 0.99 | S. cerevisiae deletion strains, locus YKL085W, strain MDH1, stronger effect = lower value 0.99 | S. cerevisiae deletion strains, locus YKL160W, strain elf1, stronger effect = lower value 0.989 | S. cerevisiae deletion strains, locus YKR001C, strain vps1, stronger effect = lower value 0.969 | S. cerevisiae deletion strains, locus YKR026C, strain gcn3, stronger effect = lower value 0.992 | S. cerevisiae deletion strains, locus YKR091W, strain srl3, stronger effect = lower value 1.01 | S. cerevisiae deletion strains, locus YLL001W, strain dnm1, stronger effect = lower value 1.03 | S. cerevisiae deletion strains, locus YLL026W, stronger effect = lower value 1.01 | S. cerevisiae deletion strains, locus YLL041C, strain sdh2, stronger effect = lower value 1.01 | S. cerevisiae deletion strains, locus YLR027C, strain aat2, stronger effect = lower value 1.01 | S. cerevisiae deletion strains, locus YLR039C, strain RIC1, stronger effect = lower value 1.01 | S. cerevisiae deletion strains, locus YLR058C, strain SHM2, stronger effect = lower value 1 | S. cerevisiae deletion strains, locus YLR102C, strain apc9, stronger effect = lower value 0.989 | S. cerevisiae deletion strains, locus YLR113W, strain HOG1, stronger effect = lower value 1.08 | S. cerevisiae deletion strains, locus YLR221C, strain rsa3, stronger effect = lower value 1.02 | S. cerevisiae deletion strains, locus YLR258W, strain gsy2, stronger effect = lower value 1.02 | S. cerevisiae deletion strains, locus YLR262C, strain YPT6 (second series), stronger effect = lower value 1 | S. cerevisiae deletion strains, locus YLR262C, strain YPT6, stronger effect = lower value 1.05 | S. cerevisiae deletion strains, locus YLR268W, strain sec22, stronger effect = lower value 0.984 | S. cerevisiae deletion strains, locus YLR320W, strain mms22, stronger effect = lower value 1.03 | S. cerevisiae deletion strains, locus YLR342W, strain FKS1 (second series), stronger effect = lower value 1.06 | S. cerevisiae deletion strains, locus YLR342W, strain FKS1, stronger effect = lower value 1.01 | S. cerevisiae deletion strains, locus YLR357W, strain rsc2, stronger effect = lower value 1.03 | S. cerevisiae deletion strains, locus YLR370C, strain arc18, stronger effect = lower value 1.01 | S. cerevisiae deletion strains, locus YLR371W, strain rom2, stronger effect = lower value 0.975 | S. cerevisiae deletion strains, locus YLR384C, strain iki3, stronger effect = lower value 1.02 | S. cerevisiae deletion strains, locus YLR418C, strain cdc73, stronger effect = lower value 0.984 | S. cerevisiae deletion strains, locus YML016C, strain PPZ1, stronger effect = lower value 0.982 | S. cerevisiae deletion strains, locus YML032C, strain rad52, stronger effect = lower value 0.975 | S. cerevisiae deletion strains, locus YML120C, strain ndi1, stronger effect = lower value 1.03 | S. cerevisiae deletion strains, locus YML124C, strain tub3, stronger effect = lower value 0.988 | S. cerevisiae deletion strains, locus YMR058W, strain fet3, stronger effect = lower value 1.03 | S. cerevisiae deletion strains, locus YMR078C, strain ctf18, stronger effect = lower value 0.972 | S. cerevisiae deletion strains, locus YMR125W, strain sto1, stronger effect = lower value 1 | S. cerevisiae deletion strains, locus YMR129W, stronger effect = lower value 1 | S. cerevisiae deletion strains, locus YMR205C, strain PFK2, stronger effect = lower value 1.04 | S. cerevisiae deletion strains, locus YMR223W, strain ubp8, stronger effect = lower value 0.995 | S. cerevisiae deletion strains, locus YMR231W, strain pep5, stronger effect = lower value 1.01 | S. cerevisiae deletion strains, locus YMR307W, strain GAS1, stronger effect = lower value 0.977 | S. cerevisiae deletion strains, locus YNL067W, strain RPL9B, stronger effect = lower value 1.02 | S. cerevisiae deletion strains, locus YNL071W, strain lat1, stronger effect = lower value 0.994 | S. cerevisiae deletion strains, locus YNL128W, strain TEP1, stronger effect = lower value 0.975 | S. cerevisiae deletion strains, locus YNL153C, strain GIM3, stronger effect = lower value 1.01 | S. cerevisiae deletion strains, locus YNL183C, strain NPR1, stronger effect = lower value 1.01 | S. cerevisiae deletion strains, locus YNL209W, strain ssb2, stronger effect = lower value 1.01 | S. cerevisiae deletion strains, locus YNL233W, strain BNI4, stronger effect = lower value 1.04 | S. cerevisiae deletion strains, locus YNL248C, strain rpa49, stronger effect = lower value 0.979 | S. cerevisiae deletion strains, locus YNL250W, strain rad50, stronger effect = lower value 1 | S. cerevisiae deletion strains, locus YNL271C, strain bni1, stronger effect = lower value 0.991 | S. cerevisiae deletion strains, locus YNL298W, strain CLA4, stronger effect = lower value 0.992 | S. cerevisiae deletion strains, locus YNL307C, strain MCK1, stronger effect = lower value 0.995 | S. cerevisiae deletion strains, locus YNL322C, strain KRE1 (second series), stronger effect = lower value 1.01 | S. cerevisiae deletion strains, locus YNL322C, strain KRE1, stronger effect = lower value 1.01 | S. cerevisiae deletion strains, locus YNR049C, strain mso1, stronger effect = lower value 1.01 | S. cerevisiae deletion strains, locus YNR052C, strain pop2, stronger effect = lower value 0.997 | S. cerevisiae deletion strains, locus YOL012C, strain htz1 1.17 | S. cerevisiae deletion strains, locus YOL147C, strain pex11, stronger effect = lower value 0.992 | S. cerevisiae deletion strains, locus YOR001W, strain rrp6, stronger effect = lower value 0.994 | S. cerevisiae deletion strains, locus YOR061W, strain CKA2, stronger effect = lower value 0.94 | S. cerevisiae deletion strains, locus YOR069W, strain VPS5, stronger effect = lower value 1 | S. cerevisiae deletion strains, locus YOR070C, strain gyp1, stronger effect = lower value 1.01 | S. cerevisiae deletion strains, locus YOR080W, strain dia2, stronger effect = lower value 1.01 | S. cerevisiae deletion strains, locus YOR083W, strain WHI5, stronger effect = lower value 0.979 | S. cerevisiae deletion strains, locus YOR106W, strain vam3, stronger effect = lower value 1 | S. cerevisiae deletion strains, locus YOR136W, strain idh2, stronger effect = lower value 0.998 | S. cerevisiae deletion strains, locus YOR144C, strain elg1, stronger effect = lower value 0.984 | S. cerevisiae deletion strains, locus YOR184W, strain ser1, stronger effect = lower value 0.975 | S. cerevisiae deletion strains, locus YOR231W, strain MKK1, stronger effect = lower value 1.09 | S. cerevisiae deletion strains, locus YOR265W, strain rbl2, stronger effect = lower value 1.01 | S. cerevisiae deletion strains, locus YOR270C, strain vph1, stronger effect = lower value 0.912 | S. cerevisiae deletion strains, locus YOR290C, strain snf2, stronger effect = lower value 0.985 | S. cerevisiae deletion strains, locus YOR316C, strain cot1, stronger effect = lower value 0.977 | S. cerevisiae deletion strains, locus YPL051W, strain arl3, stronger effect = lower value 1 | S. cerevisiae deletion strains, locus YPL078C, strain atp4, stronger effect = lower value 0.973 | S. cerevisiae deletion strains, locus YPL106C, strain sse1, stronger effect = lower value 1.03 | S. cerevisiae deletion strains, locus YPL240C, strain hsp82, stronger effect = lower value 1 | S. cerevisiae deletion strains, locus YPL256C, strain CLN2, stronger effect = lower value 1.08 | S. cerevisiae deletion strains, locus YPR119W, strain clb2, stronger effect = lower value 0.992 | S. cerevisiae deletion strains, locus YPR141C, strain kar3, stronger effect = lower value 0.962 | S. cerevisiae deletion strains, locus YPR163C, strain tif3, stronger effect = lower value 0.984 | S. cerevisiae deletion strains, locus YPR167C, strain met16, stronger effect = lower value 0.998 | S. cerevisiae deletion strains, strain wtn01, stronger effect = lower value 0.959 | S. cerevisiae strains, strain wild type, stronger effect = lower value 1
